The supplement of paper PMC11417369
± gives the standard deviation of the averaged measurements. Over roughly 25,000 sequences, “ln(normalized median fluorescence intensity)” has its median near 8.6; the highest 2% begin near 10. The entries come from a sample that favours the highest values as a whole.

These sequences were tested on PfAP2-EXP AP2 domain (GST-tagged) (assay: gcPBM binding intensity (ln(normalized median fluorescence intensity)); higher = stronger DNA binding).
Summary of the method: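 Binding intensity is the highest Masliner-normalised natural-log median intensity over replicate spots in either probe orientation. To obtain it, GST-tagged P. falciparum DNA-binding domains made in E. coli were incubated for 1 h on an Agilent 4 × 180k array of primer-extended double-stranded 36-bp intergenic genomic probes plus negative controls. Detection used Alexa488 anti-GST antibody with scanning at 488 nm.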
In the case of “TATATACGCAAACACACACACACATACACCCACATA [CACACA_site1724]”, the “gcPBM binding intensity (ln)” value is reported as 8.59 ± 0.44.
With “AATTAGATACTAACAAGTACATATATATATATATAT [XGTACX_site2252]” the “gcPBM binding intensity (ln)” value was 10.2 ± 0.26.
For “ATATATATATATATATGTACATATTTTATAACTGTA [XGTACX_site5395]”, the “gcPBM binding intensity (ln)” value was 10.2 ± 0.33.
With “CACCCACCCACATACACACACATACACATATATATA [CACACA_site1722]” the “gcPBM binding intensity (ln)” value was 9.3 ± 0.45.
With ATTATTTATATTATGGTGCATAATTTTGGGTTTCTT the “gcPBM binding intensity (ln)” value was 8.86 ± 0.26.
“TCGGGAGGGGGGAAGCGTACATATATAAAATTATTA [XGTACX_site4683]” was tested, and the “gcPBM binding intensity (ln)” value was 10.4.
“AAAGAAAGTACCTTCACACATATAAGAATATAATAT [CACACA_site5214]” was tested, and the “gcPBM binding intensity (ln)” value was 8.6 ± 0.52.
With “TTGTTAATATATATATGTACTTATTTATTTATTTAT [XGTACX_site2274]” the “gcPBM binding intensity (ln)” value was 8.51 ± 0.35.
With “AGGGGAAATAAAATATAAATTATCATATATATATAT [XGTACX_negctrl_site366]” the “gcPBM binding intensity (ln)” value was 9.94 ± 0.21.
For “TATATAAACATATAAACATGCAATATATATATGTTA [TGCATGCA_site765]”, the “gcPBM binding intensity (ln)” value was 8.43 ± 0.2.
In the case of “TAAATATATTTATACACACACACCAAAGCAATAGAT [CACACA_site7393]”, the “gcPBM binding intensity (ln)” value is reported as 9.12 ± 0.35.
In the case of “GCACAACATATATTATCACACACATATATATATATA [CACACA_site8619]”, the “gcPBM binding intensity (ln)” value is reported as 10.3 ± 0.18.
With “TACAAAAAAAAATAAAATACATATATATATATATAT [XGTACX_negctrl_site608]” the “gcPBM binding intensity (ln)” value was 10.3 ± 0.18.
For “ATTTTTAATCATTTACAACCTAGTGATTATACAAAT [CACACA_negctrl_site1089]”, the “gcPBM binding intensity (ln)” value was 8.51 ± 0.35.
“ACAAAAATATTATATTGTACATTATTAGTTCATATT [XGTACX_site6750]” was tested, and the “gcPBM binding intensity (ln)” value was 8.5 ± 0.3.
In the case of “ATTTAAAAAAGAAAGGTGCATTTCAATAATGTAAAA [GTGCAC_site9585]”, the “gcPBM binding intensity (ln)” value is reported as 8.62 ± 0.15.
In the case of “AAAATATATACAATATGTACATATATATATATATAT [XGTACX_site1898]”, the “gcPBM binding intensity (ln)” value is reported as 9.96 ± 0.35.
“AAAAAAAATACATACATACACACATATATATATATA [CACACA_site912]” was tested, and the “gcPBM binding intensity (ln)” value was 9.98 ± 0.38.
TAAATTAATAAACAAGTGCATATATATATATATATA was tested, and the “gcPBM binding intensity (ln)” value was 10.2 ± 0.38.
“TATATACATAAAATTTGTACATATATATATATATAT [XGTACX_site3214]” was tested, and the “gcPBM binding intensity (ln)” value was 10.1 ± 0.51.
In the case of “AAATTATATCCCCTTTGTACTTACAGATCTTTATAC [XGTACX_site8163]”, the “gcPBM binding intensity (ln)” value is reported as 8.77 ± 0.51.
TGAATTTACAAAATCATGCACTTAATTACAGAATAA was tested, and the “gcPBM binding intensity (ln)” value was 8.38 ± 0.26.
With “CAAGAAAATTGACACACACACATATTTATATTTATA [CACACA_site7766]” the “gcPBM binding intensity (ln)” value was 8.36 ± 0.48.
“CGTATGTGCGGACATGCATGCAATATACAAGAAAAA [TGCATGCA_site145]” was tested, and the “gcPBM binding intensity (ln)” value was 10.2 ± 0.28.
For “TATACATGTATATATTGTACATATGTTTTTTTTACA [XGTACX_site3300]”, the “gcPBM binding intensity (ln)” value was 8.86 ± 0.57.
For “TACAGATATTATTGCACACATATAAAATACCCCCAA [CACACA_site6014]”, the “gcPBM binding intensity (ln)” value was 9.53 ± 0.33.
“AAAAAAACACACACATATATATATATATATATATAT [GTGCAC_negctrl_site498]” was tested, and the “gcPBM binding intensity (ln)” value was 10.2 ± 0.41.
In the case of “TAAATATGTATAAATTGTACAAAATATATGAATAGT [XGTACX_site5659]”, the “gcPBM binding intensity (ln)” value is reported as 8.94 ± 0.29.
For “AAAAAAAAAATATACACACACACATACACATAAATA [CACACA_site3808]”, the “gcPBM binding intensity (ln)” value was 8.79 ± 0.53.
In the case of “GTAAATACACATATGTGTACATATATATATATATAT [XGTACX_site3696]”, the “gcPBM binding intensity (ln)” value is reported as 10.2 ± 0.35.
For “TTTATGAAACAGTGCACACATAAAAATAAATACATA [CACACA_site5631]”, the “gcPBM binding intensity (ln)” value was 9.175 ± 0.035.
With “TATACATTTATGTACACACACATATAGGTATATTTA [CACACA_site7408]” the “gcPBM binding intensity (ln)” value was 8.47 ± 0.099.
“TATAAATATAAATACACACACACACGCCAAAGCGTA [CACACA_site6181]” was tested, and the “gcPBM binding intensity (ln)” value was 8.49 ± 0.36.
In the case of “CATATAATATAATTATGTACATATATAATAATATAC [XGTACX_site5278]”, the “gcPBM binding intensity (ln)” value is reported as 8.47 ± 0.29.
For “CATACACCCATACATACACACATACATACACCCATA [CACACA_site5124]”, the “gcPBM binding intensity (ln)” value was 8.67 ± 0.47.
In the case of “AAAAGGATTTTTTATACACACACTAACTAATGTATA [CACACA_site2356]”, the “gcPBM binding intensity (ln)” value is reported as 8.23 ± 0.43.
For “AGTGTGCTCAGCTTAGCACAAATTGGAATACCATGT [CACACA_negctrl_site367]”, the “gcPBM binding intensity (ln)” value was 8.63 ± 0.4.
“TTTCAAAAATGAGTTACACACACACCGATATATATA [CACACA_site5263]” was tested, and the “gcPBM binding intensity (ln)” value was 8.79 ± 0.61.
In the case of “AAAATATTTCATATATGTACTTAAAAAAAAAAAAAA [XGTACX_site5399]”, the “gcPBM binding intensity (ln)” value is reported as 8.27 ± 0.38.
In the case of “CATAAACTTTATAACACACACTTATAAATATAAATA [CACACA_site6646]”, the “gcPBM binding intensity (ln)” value is reported as 8.41 ± 0.4.
“TTTTTATATATATTCTCACACACTTTTTATTTTAAC [CACACA_site657]” was tested, and the “gcPBM binding intensity (ln)” value was 8.7 ± 0.46.
In the case of “TGTATATATAATAAAACACACATTTTTAATGTGCTC [CACACA_site1437]”, the “gcPBM binding intensity (ln)” value is reported as 8.01 ± 0.3.
In the case of “GCTATAAATATAATCACACATAAATATATAATATAT [CACACA_site5144]”, the “gcPBM binding intensity (ln)” value is reported as 8.23 ± 0.29.
With “AAATCAAACTTTGGTGTGCACAAATATATACATATA [GTGCAC_site9986]” the “gcPBM binding intensity (ln)” value was 9.1 ± 0.29.
In the case of “TTACAACAGAATGGTATTTTTTTATTTTAAAGAAAA [TGCATGCA_negctrl_site230]”, the “gcPBM binding intensity (ln)” value is reported as 8.04 ± 0.38.
For “TTAATAAACCTTAGATGTACAGTTATATATAAAATA [XGTACX_site6681]”, the “gcPBM binding intensity (ln)” value was 8.54 ± 0.52.
In the case of “AAACGATCTCGATGTTGTACACATTTATATAGAAAC [XGTACX_site4373]”, the “gcPBM binding intensity (ln)” value is reported as 8.86 ± 0.4.
For “TTTATTTAAAAAATAAAAAAAAAAAAAAAAAAAAAA [CACACA_negctrl_site1670]”, the “gcPBM binding intensity (ln)” value was 7.82 ± 0.38.
For “AATATTATAAATGTCACACATATATTCAAATATATA [CACACA_site4736]”, the “gcPBM binding intensity (ln)” value was 8.29 ± 0.38.
GAGGTCTTTTTTAATGTGCACATATATATATATATA was tested, and the “gcPBM binding intensity (ln)” value was 10.3 ± 0.25.
With “AATGACAACCTTGTCACACATATATATATATATATA [CACACA_site5977]” the “gcPBM binding intensity (ln)” value was 10.2 ± 0.4.
With “TACTTTATATAAAGATCAAAAAATAAATAATTATAA [TGCATGCA_negctrl_site446]” the “gcPBM binding intensity (ln)” value was 8.45 ± 0.21.
“GAACGCCATTCACATAAAGGGATACATAAATAAATA [XGTACX_negctrl_site330]” was tested, and the “gcPBM binding intensity (ln)” value was 8.4 ± 0.42.
With “AAAGGGATAACACCAAAAAAAATAAAAATAAAAATA [GTGCAC_negctrl_site680]” the “gcPBM binding intensity (ln)” value was 8.61 ± 0.54.
With “AAAATATATATGTATGTTTATATGTTTATATATATT [XGTACX_negctrl_site337]” the “gcPBM binding intensity (ln)” value was 8.18 ± 0.49.
For “TATAAGTTTATATATACACACATATATATATATATA [CACACA_site3274]”, the “gcPBM binding intensity (ln)” value was 10.2 ± 0.34.
For TCGAATATCTTATAGGTGCATCATAAATACATATGT, the “gcPBM binding intensity (ln)” value was 8.69 ± 0.28.
“TATAATAATACGTATTGTACTATTAGGTTAATTCGT [XGTACX_site264]” was tested, and the “gcPBM binding intensity (ln)” value was 8.34 ± 0.33.
In the case of “AAAATATATAAACGCACATATATTTATGTATATATA [CACACA_negctrl_site163]”, the “gcPBM binding intensity (ln)” value is reported as 8.64 ± 0.49.
With “AAATTAATATATAAAAGTACCCATATATTTAATATA [XGTACX_site3551]” the “gcPBM binding intensity (ln)” value was 8.21 ± 0.39.
With “ATTTTTTTTTTTAATACACACAATTTTGATGAAGCA [CACACA_site3157]” the “gcPBM binding intensity (ln)” value was 8.26 ± 0.41.
For “ATATTTATTTATTTATGTACGCACACAGTTGATATT [XGTACX_site5808]”, the “gcPBM binding intensity (ln)” value was 8.92 ± 0.4.
In the case of “GTTTCCTTAATATTCACACACATATATATAATATAT [CACACA_site1856]”, the “gcPBM binding intensity (ln)” value is reported as 8.95 ± 0.33.
